Most compounds without a hit are left out; they make up all but 2.8% or so of the library.
TROY signal inh: TROY signaling inhibition | Q293 LMP1-TROYcd NF-kB luciferase reporter, 4 h | inhibition, % at 10 µM | 360,000 tested, 0.98% active | AID 1347056;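 active = compounds whose plate-normalised and pattern-corrected inhibition of the luciferase reporter signal at the single screening dose is 50% or more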
LGR2 inh: blocks bursicon-induced cAMP signaling via Drosophila LGR2; HEK293 LGR2, CRE-luciferase, bursicon-stimulated, 4 h; inhibition, % at 9.99 µM; 380,000 tested, 0.35% active;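 active = drop in luminescence signal, shown as inhibition above about 50% in the replicate tests, limit read from the data, passing the limit was not always enough; inconclusive = probably only some replicates passing the limit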;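 note: agonist challenge used bursicon conditioned medium at about half maximal strength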
PAX8 reporter: inhibitors of PAX8 transcriptional activity in RMG-I cells. inhibition, % at 12.6 µM. 360,000 tested, 1.2% active. RMG-I TPO-luciferase reporter, SteadyGlo, 24 h. AID 652154;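 active = mean replicate inhibition at least 60% with every replicate also reaching 60%; inconclusive = only one of the two criteria is met; inactive = mean below 60% and not all replicates reaching 60%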;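 note: luciferase light reporting Pax8 driven TPO promoter activity; plate controls were median of neutral control wells for no effect and mitoxantrone controls for full effect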
TWEAK-Fn14 inh: inhibitors of TWEAK-Fn14 interaction signaling; TWEAK-stimulated Fn14 reporter cells, luciferase luminescence, 8 h; inhibition, % at 10 µM; 360,000 tested, 2% active; in the data active = inhibition above about 50%
EWS-Fli block: blocks EWS/Fli oncoprotein-driven transcription | A673 NR0B1-luciferase reporter, viability-normalised | inhibition, % at 12.6 µM | 350,000 tested, 0.67% active | AID 651661;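 active = mean inhibition of at least 50% after viability correction, with every replicate also passing that limit; inconclusive = mean reaches 50% but only one of two replicates passes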;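 note: firefly luciferase signal divided by Alamar Blue viability fluorescence both relative to DMSO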
* marks the source's active call; other numbers are inactive results; ? = inconclusive; nt = not tested or not shown; ! = a repeat was not active.

SMILES | TROY signal inh | LGR2 inh | PAX8 reporter | TWEAK-Fn14 inh | EWS-Fli block
Cc1ccc(CN(C)C[C@H]2OCc3cn(nn3)CCCC(=O)N([C@@H](C)CO)C[C@@H]2C)cc1 | nt | 1 | nt | nt | 0
Cc1noc(C)c1S(=O)(=O)N(C)C[C@H]1Oc2ccc(NC(=O)NC3CCCCC3)cc2CC(=O)N([C@@H](C)CO)C[C@@H]1C | nt | -21 | -7 | nt | 0
COc1ccc(C=CC(=O)c2ccc3cc(OC)c(OC)cc3c2)cc1OC | 36 | -3 | -4 | 67* | -7
C[C@H](CO)N1C[C@H](C)[C@H](CN(C)C(=O)CCN2CCCCC2)Oc2ncc(C#CCN(C)C)cc2C1=O | nt | 1 | -21 | nt | -15
COc1ccc(OC)c(Nc2cc3ccccc3c(=O)[nH]2)c1 | -8 | -7 | 9 | 7 | 62*
CCCC(=O)NC(NC(=S)Nc1ccc(N=Nc2ccccc2)cc1)C(Cl)(Cl)Cl (stereo not given) | 15 | nt | 64* | 76* | 15
CC1CCN(C(=O)COC(=O)c2cccs2)CC1 | 3 | 12 | -97 | 58* | -4
CC(C)CC#Cc1ccc2c(c1)O[C@@H](CN(C)Cc1ccccn1)[C@H](C)CN([C@H](C)CO)S2(=O)=O | nt | -7 | 72* | nt | 32
Cc1noc(C)c1S(=O)(=O)N(C)C[C@@H]1Oc2ccc(NC(=O)Cc3cn(C)c4ccccc34)cc2CC(=O)N([C@H](C)CO)C[C@H]1C | nt | -4 | nt | nt | 4
COc1ccc(CCNC(=O)CSc2nc3[nH]ncc3c(=O)n2-c2ccc(Br)cc2)cc1OC | -7 | 4 | 14 | 9 | -2
COc1ccc2[nH]c3c(c2c1)CCN1C(=O)C(CC(=O)NCCc2ccccn2)C[C@H](C(=O)N2CCCCC2)[C@@]31CCc1ccccc1 (stereo not given in full) | 4 | 22 | 13 | 7 | 14
COc1cc(/C=N/NC(=O)c2sc(N)c(C#N)c2C)ccc1O | 8 | -10 | nt | 52* | nt
CCOC(=O)CSc1nc2ccc(N)cc2s1 | -18 | -3 | nt | 29 | nt
Cc1ccc2nc(N/N=C\c3ccc([N+](=O)[O-])o3)nc(-c3ccccc3)c2c1 | -5 | nt | nt | 67* | nt
O=C(C[C@H]1C[C@@H]2c3cc(NS(=O)(=O)c4ccc(F)cc4)ccc3O[C@@H]2[C@H](CO)O1)NCc1ccc(Oc2ccccc2)cc1 | nt | 0 | 34 | nt | 25
O=C(OCC(=O)N1CCCCC1)c1cccs1 | -2 | -9 | -109 | 23 | -33
C[C@H](CO)N1C[C@H](C)[C@@H](CN(C)Cc2ccccc2)Oc2ccc(NC(=O)Nc3ccc(C(F)(F)F)cc3)cc2CC1=O | nt | 9 | 96* | nt | 23
NC(=O)CSc1nc2c(c(=O)n1-c1ccccc1)C1(CCCCC1)Cc1ccccc1-2 | 44 | 16 | 4 | 37 | -7
COc1ccccc1-c1ccc2c(c1)O[C@H](CN(C)C(=O)c1cccnc1)[C@@H](C)CN([C@@H](C)CO)S2(=O)=O | nt | -4 | -3 | nt | -7
COc1ccc2cc(C(=O)NCc3ccccc3)c(=Nc3ccc(C(=O)O)cc3)oc2c1 | -46 | -37 | -120 | 59* | 17
COc1cccc(C(=O)Nc2nc3ccccc3[nH]2)c1 | 33 | nt | nt | 87* | nt
Cc1noc(C)c1NC(=O)N(C)C[C@H]1OCCCC[C@@H](C)Oc2ccc(NC(=O)NC3CCCCC3)cc2C(=O)N([C@H](C)CO)C[C@@H]1C | nt | 15 | -1 | nt | -4
COc1ccc(-n2c(C)c(C(C)=O)c3cc(OC(C)=O)ccc32)cc1 | 52* | 25 | 6 | 84* | 3
CC(C)CC#Cc1ccc2c(c1)O[C@H](CN(C)Cc1ccncc1)[C@@H](C)CN([C@H](C)CO)S2(=O)=O | nt | 22 | 21 | nt | 28
COc1ccc(COc2ccccc2C(=O)NCc2ccccc2)cc1F | 47 | -12 | 11 | 69* | nt
O=c1cc(-c2cccc(F)c2)[nH]c2ccccc12 | 27 | -17 | 57 | -11 | 66*
COc1ccccc1NS(=O)(=O)c1ccc2oc(SCc3ccc(C#N)cc3)nc2c1 | 39 | 4 | 16 | 58* | nt
Cc1ccccc1S(=O)(=O)N1C[C@H](O)COC[C@H]2O[C@H](CC(=O)N3CCN(C)CC3)CC[C@@H]21 | nt | -9 | -1 | nt | -4
O=C(NCC1CCCO1)c1cc2c([nH]c3ccccc32)c(-c2cccc(Cl)c2)n1 (stereo not given) | 27 | nt | nt | 56* | nt

From PubChem
